# HUVEC tox TNFa = cytotoxicity in TNFa-stimulated HUVEC, primary screen, cytotoxicity control for VCAM1 expression modulator project, imaging, Hoechst nuclei count. AID 848, 2007. 93,000 compounds, 0.17% hits. cell count reduction, % at 2 µM. HUVEC TNFalpha-stimulated, Hoechst cell count;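 active = cell count reduction exceeding the screen mean by over 5 SD, scaled to untreated wells per plate, cut at about 78% in these data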;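 also: cells counted after 24 h of TNF alpha exposure following the 1 h pretreatment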
# E-sel TNF inh = E-selectin induction blockers in HUVEC – imaging, immunofluorescence, high content, primary screen; AID 1246, 2008; inhibition, % at 2 µM; 120,000 compounds, 0.71% hits; HUVEC TNFa-induced E-selectin immunofluorescence;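 active = inhibition above the batch mean plus 3 SD, and confirmed as a hit on visual image review, cut at about 43% in these data; inconclusive = passes the inhibition cutoff but fails visual image review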;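 also: 0% = TNF-stimulated DMSO wells and 100% = unstimulated control wells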
# VCAM1 TNFa inh = inhibitors of TNFa-induced VCAM1 expression, primary screen, imaging, HUVEC, TNFa stimulus, immunofluorescence | HUVEC TNFa-induced VCAM-1 immunofluorescence, high-content imaging | inhibition, % at 2 µM | 95,000 compounds, 0.48% hits;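 active = inhibition above the batch mean plus 3 SD, with images confirmed as a hit by eye, cut at about 37% in these data; inconclusive = inhibition above that limit but hit not confirmed in images; inactive = inhibition not above that limit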;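 also: 0% = TNF-stimulated DMSO wells and 100% = unstimulated control wells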
# cytoskel mod = modifiers of F-actin cytoskeleton organization, primary screen, imaging, HUVEC, phalloidin staining, high-content imaging. HUVEC TNFa F-actin phalloidin imaging. 91,000 compounds, 0.18% hits. inhibition, % at 2 µM. AID 836, 2007;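 active = inhibition above the batch mean plus 3 SD and confirmed as a hit by visual image inspection, cut at about 30% in these data, passing the limit was not always enough; inconclusive = above the inhibition threshold but rejected on visual inspection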
# Active calls of the source: *; ? = inconclusive; . = not tested or not shown. This is a sample that favours compounds with a hit; in the whole collection about 1.1% have one here.
SMILES,HUVEC tox TNFa,E-sel TNF inh,VCAM1 TNFa inh,cytoskel mod
Cc1cccc(OCCN2CSC(=S)N(C)C2)c1,14,.,43*,4
CCOc1cc(NC(=O)c2ccco2)c(OCC)cc1NC(=O)Cc1cccc(OC)c1,17,-12,15,15
Cc1ccc(OCC(=O)Nc2ccc(Cl)cc2)c(-n2nc3ccccc3n2)c1,-10,-33,-3,18
CC(=O)NNc1nc2ccccc2s1,-3,.,-12,2
Cc1cc([N+](=O)[O-])nn1CCCC(=O)Nc1sc2c(c1C(N)=O)CCCC2,.,-5,.,.
O=C(CSc1nc2ccccc2o1)Nc1cc(C(F)(F)F)ccc1N1CCOCC1,-17,-15,4,4
O=C(O)CCc1nn2c3ccccc3n(Cc3ccccc3F)c2nc1=O,.,23,.,.
O=C(OCn1ncc(Cl)c(Cl)c1=O)c1ccccc1Cl,20,100*,17,-21
O=C(COc1ccc([N+](=O)[O-])cc1Cl)NCCc1ccccc1,.,88*,.,.
COCCn1c(SCC(=O)c2ccc(Cl)cc2)nnc1C(C)C,-13,71*,-1,54
CCc1nnc(NC(=O)CSc2nnc(COc3ccccc3)n2-c2ccc(C)cc2)s1,-10,.,16,90*
COc1cc(C(=O)N/N=C/c2ccsc2C)cc(OC)c1OC,55,-35,57*,-58
O=C(NCc1ccco1)C1CC(=O)N(c2ccc(F)cc2)C1 (stereo unspecified),-25,-21,85*,6
CCOC(=O)C1C(=O)NC(c2ccccc2)=NC1c1ccc(OC)cc1 (stereo unspecified),.,-17,.,.
O=C(Cn1cncn1)NCc1ccccc1Br,-17,-21,-1,24
O=S(=O)(c1ccccc1)N1CCC(O)(CSc2ccc(F)cc2)CC1,.,-22,.,.
COCCn1c(SCC(=O)c2ccc3c(c2)OCCO3)nnc1C(C)C,-6,-11,14,-2
CC(C)CC(NS(=O)(=O)c1cc(C(=O)O)ccc1Cl)C(=O)O (stereo unspecified),.,-41,.,.
COc1cccc(N=c2oc3ccc(OC)cc3cc2-c2nc3ccccc3[nH]2)c1,-6,14,25,-6
Nc1nc2c3ccccc3nc(Cc3ccccc3)n2n1,-17,-20,93*,7
O=C(c1cccc(F)c1)N1CCN(c2cc(N3CCCCC3)c(F)cc2[N+](=O)[O-])CC1,15,51*,-5,16
CC1Oc2ccccc2C=C1/C=C1/SC(N2CCOCC2)=NC1=O (stereo unspecified),13,0,52*,-9
OC(c1ccc2c(c1)OCO2)c1nccc2ccccc12 (stereo unspecified),-3,72*,4,17
O=C(N/N=C1/CCS(=O)(=O)c2ccc(F)cc21)c1ccccn1,.,81*,.,.
CC1CCN(S(=O)(=O)c2ccc(NC(=O)CSc3ncccc3C(=O)O)cc2)CC1,.,62*,.,.
SMILES,HUVEC tox TNFa,E-sel TNF inh,VCAM1 TNFa inh,cytoskel mod
O=C(Cn1c(=O)c(=O)n(Cc2ccccc2)c2ccc(Cl)cc21)NCC1CCCO1 (stereo unspecified),.,-20,.,.
Cc1oc(-c2ccc(Cl)cc2)cc1-c1nn2c(-c3ccoc3C)nnc2s1,.,-18,54*,0
c1ccc(NC2=NCCCCS2)cc1,2,54*,14,4
CC1CCCN(Cc2csc(N)n2)C1 (stereo unspecified),.,-27,.,.
NC(=O)CC(NC(=O)OCc1ccccc1)C(=O)O (stereo unspecified),-22,-6,3,5
CCOC(=O)Cc1csc(NC(=O)CN2C(=O)c3ccccc3S2(=O)=O)n1,.,96*,.,.
CNC(=O)c1ccccc1NC(=O)c1ccco1,.,4,6,34*
CCn1c(=O)c2c(n3cnnc13)-c1ccccc1CC21CCCCC1,-28,-3,-6,41*
OCCC1CN(Cc2cn[nH]c2C2CCCCC2)CCN1C1CCCCC1 (stereo unspecified),.,-1,.,.
COc1cc(NC(=O)c2ccc(COCC(F)(F)F)o2)cc(OC)c1OC,21,16,50*,6
C=CCNC(=O)C1CC(=O)N(c2ccc(OCC(=O)Nc3ccc(Cl)c(C(F)(F)F)c3)cc2)C1 (stereo unspecified),-3,1,-11,-16
Cc1ccc(-c2cc(NC(=O)CCl)n(-c3ccccc3)n2)cc1,-13,86*,1,-3
COc1ccc(N=C2SCC(=O)N2c2ccc(OC)cc2)cc1,-9,87*,-15,-7
O=C(COC(=O)c1cc(-c2cccc(Br)c2)nc2ccccc12)NCC1CCCO1 (stereo unspecified),.,-44,.,.
COc1ccc2[nH]c(=O)c(CN(C)C(=O)c3ccncc3)cc2c1,-19,.,10,22
O=C(CCN1C(=O)c2ccccc2C1=O)Nc1cccnc1,-34,-21,-19,1
O=C(CN1CCSCC1)N1CCc2[nH]c3ccc(Br)cc3c2C1,4,5,61*,-18
Cc1cc(C)n(-c2nc3ccccc3nc2N2CCC(C)CC2)n1,-4,-8,12,-9
COc1ccc(N2C(=O)C3CCCCC3C2=O)cc1NC(=O)c1ccccc1 (stereo unspecified),.,7,.,.
COC(=O)c1cnc(SCc2ccc(C)cc2)n1C,.,69*,.,.
COc1ccc(OCCN2C(=O)NC(C)(c3ccc(C)cc3)C2=O)cc1 (stereo unspecified),37,6,10,15
COc1ccc(C(=O)NCc2ccc3c(c2)OCO3)cc1S(=O)(=O)NCc1ccc(Cl)cc1,.,-10,.,.
Cc1cccc(Sc2nc(-c3ccccc3)ncc2C(=O)O)c1,.,-13,.,.
COC1(c2ccccc2)NC(=S)NN=C1c1ccccc1 (stereo unspecified),100*,3,?,?
O=C(NCc1cccnc1)C(=O)Nc1ccc2c(c1)OCO2,.,-18,.,.
SMILES,HUVEC tox TNFa,E-sel TNF inh,VCAM1 TNFa inh,cytoskel mod
O=C1c2cccc3c([N+](=O)[O-])ccc(c23)C(=O)N1c1ccc(Cl)cn1,30,37,69*,-10
O=C(NCc1ccco1)C(=O)NCc1ccccc1Cl,.,-13,.,.
Cc1cnc(NC(=O)COc2ccccc2)s1,-21,.,17,.
CNc1nc(OC)nc(N(C#N)CN2C(=O)c3ccccc3S2(=O)=O)n1,.,9,.,.
CNC(=S)N=Nc1c(O)[nH]c2ccc(C(C)C)cc12,.,68*,.,.
Cc1cccc(OCc2nnc(N)s2)c1C,-17,71*,-8,26
S=c1[nH]nc(COc2ccc3c(c2)OCO3)n1-c1ccccc1,-8,-35,97*,4
FC(F)(F)c1cnc2c(-c3ccccc3)n[nH]c2c1,.,68*,.,.
Cc1nonc1NC(=O)CSc1nc(C2CCCCC2)nc2ccccc12,0,8,24,83*
Cc1cccc(NC(=O)CC2SC(=O)N(c3ccccc3)C2=O)c1 (stereo unspecified),78*,2,96*,-35
CCOC(=O)c1ccc(NC(=S)NCC(O)c2ccccc2)cc1 (stereo unspecified),.,73*,-46,18
CCOC(=O)C(C)Oc1cccc2c(=O)n(CC(=O)Nc3ccc4c(c3)OCCO4)ccc12 (stereo unspecified),-3,.,3,-5
CC/C(=N/NC(=O)CNc1ccc(Cl)cc1C)c1ccccc1,.,6,.,.

# Screens deposited in PubChem by Columbia University Molecular Screening Center.
